Several values for one entry are separate records, joined by “and”; a condition that tells them apart may be missing. Identical values can stand only once. Inconclusive results are not listed. Activity calls are given as the source filed them. Unless noted, the call rests on the fitted dose curve; in most records, active means well fitted curve in the direction sought with a large enough effect; inconclusive means small, poorly fitted or top-dose-only effect, or another doubt; inactive means no such curve, though single readings can be large; an effect the other way counts as inactive or inconclusive.
How the values were obtained:
[1] = target: Cellular tumor antigen p53 (Homo sapiens) (UniProt P04637); assay: Primary qHTS for small molecule compounds that upregulate eGFP-tagged delta133p53alpha (in N-terminal) cells. (AID 2060322); details: NCI-H358 eGFP-delta133p53alpha fluorescence, 24 h; activation: stronger effect = higher value;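 further: cells pre-induced with doxycycline then dosed without doxycycline; 0% = DMSO vehicle and 100% = reference activator; nearly all actives have a fitted effect of over 75% in size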
Procedure, shortened: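 NCI-H358 cells pre-induced 24 h with 10 ng/ml doxycycline for eGFP-delta133p53alpha, plated dox-free and exposed 24 h at 37C to titrated compounds. Fixed, Hoechst-stained; gated GFP peak intensity by laser scanning cytometry, normalized to DMSO (0%) and 57.5 uM 5-azacytidine (100%).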

[2] = target: Aldehyde dehydrogenase, mitochondrial (Homo sapiens) (UniProt P05091); assay: qHTS for Inhibitors of the Aldehyde Dehydrogenase Family (ALDH2) Validation screens (AID 2061302; active means well fitted inhibition curve with a large enough effect; title and protocol of this record describe different tests;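 further: plate controls were DMSO vehicle for no effect and maximal DPI positive control response for full effect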); details: ALDH inhibition qHTS; series mostly up to 42.6 µM
[3] = target: Retinaldehyde dehydrogenase 3 (Homo sapiens) (UniProt P47895); assay: qHTS for Inhibitors of the Aldehyde Dehydrogenase Family (ALDH1A3) Validation screen (AID 2061312); details: ALDH1A3 enzyme inhibition qHTS validation, fluorescence; series mostly up to 84.7 µM; further: on the % scale 0 is the no-effect control and ±100 the full control effect; nearly all actives have a fitted effect of over 45% in size

Chain of Cellular tumor antigen p53 (Homo sapiens) (P04637 whole entry, looked up): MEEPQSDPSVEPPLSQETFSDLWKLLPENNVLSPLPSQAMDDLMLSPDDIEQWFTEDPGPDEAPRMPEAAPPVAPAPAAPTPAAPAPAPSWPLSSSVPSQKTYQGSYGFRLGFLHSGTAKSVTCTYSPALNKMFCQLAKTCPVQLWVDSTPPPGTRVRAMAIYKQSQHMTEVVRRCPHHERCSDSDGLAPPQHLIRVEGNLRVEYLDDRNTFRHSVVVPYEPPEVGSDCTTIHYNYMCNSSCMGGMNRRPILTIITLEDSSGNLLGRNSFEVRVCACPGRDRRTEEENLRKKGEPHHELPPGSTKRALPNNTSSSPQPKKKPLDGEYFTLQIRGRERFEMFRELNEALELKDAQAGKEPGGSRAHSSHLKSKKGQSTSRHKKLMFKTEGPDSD

COc1cc2nc(N3CCN(C(=O)c4ccco4)CC3)nc(N)c2cc1OC
inactive: activation [1] 2.51% and 14.7% and 81.5% | Potency [2] | Potency [3]

c1ccc2c(c1)CCC[C@H]2Nc1nc2ccccc2[nH]1
inactive: activation [1] 27.9% | Potency [2] | Potency [3]

CCOC(=O)[C@H](CCc1ccccc1)N[C@@H](C)C(=O)N1[C@H](C(=O)O)C[C@H]2CCCC[C@@H]21
inactive: activation [1] -16.3% | Potency [2] | Potency [3]

Fc1ccc([C@@H]2CCNC[C@H]2COc2ccc3c(c2)OCO3)cc1
inactive: activation [1] 28.5% and -0.566% and 41.3% | Potency [2] | Potency [3]

CNCCC=C1c2ccccc2CCc2ccccc21
inactive: activation [1] 33% | Potency [2] | Potency [3]

CC(C)C[C@H](NC(=O)C1OC1C(=O)O)C(=O)NCCCCN=C(N)N (stereo partly drawn)
inactive: activation [1] -1.96% | Potency [2] | Potency [3]

O=C(Nc1ccncc1)c1cc([N+](=O)[O-])ccc1Cl
inactive: activation [1] 6.63% | Potency [2] | Potency [3]

CCCCCCCCCCCCCCC[C@H](O)[C@H](N)CO
inactive: activation [1] 14.1% | Potency [2] | Potency [3]

CC(C)(C)c1ccc(C(O)CCCN2CCC(C(O)(c3ccccc3)c3ccccc3)CC2)cc1 (stereo not drawn)
inactive: activation [1] 5.86% and -0.341% | Potency [2] | Potency [3]

Brc1c(Br)c(Br)c2[nH]cnc2c1Br
inactive: activation [1] -55.8% | Potency [2] | Potency [3]

N=C(N)SCCN
inactive: activation [1] -11.7% | Potency [2] | Potency [3]
